# The source made the active and inactive calls. Rule for the calls: active = hit-call score of the fitted dose curve at least 0.9, where 1 is the maximum; inactive = score below 0.9.
# Read-out: flavin-containing dimethylaniline monooxygenases 3 (FMO3), FMO3 (gene 2328)
# Test: LTEA_HepaRG_FMO3: Life Technologies and Expression Analysis (LTEA) Assay for flavin-containing dimethylaniline monooxygenases 3 (FMO3) using HepaRG (AID 2283453);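 for AC50: FMO3 transcript by TaqMan qRT-PCR normalized to ACTB GAPDH and POLR2A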
# Conditions: mRNA level, 48 h; actives raise or lower the signal
# Description: LTEA_HepaRG is a cell based, multiplexed-readout assay that uses HepaRG, a human liver cell line, with measurements taken at 48 hours after chemical dosing on a 96-well plate.LTEA_HepaRG_FMO3 is one of 102 assay component(s) measured in the LTEA HepaRG cell culture assay. It is a marker of NR mediated metabolism.Data from the assay component LTEA_HepaRG_FMO3 was analyzed into 1 endpoint. This assay endpoint, LTEA_HepaRG_FMO3, was analyzed with bidirectional fitting relative to DMSO as the negative control and baseline of activity. Using a type of inducible reporter, measures of mRNA induction for gain or loss-of-signal activity can be used to understand regulation of transcription factor activity. To generalize the intended target to other relatable targets, this assay endpoint is annotated to the oxidoreductase intended target family, where the subfamily is […].
# A total of 1060 chemcials from the ToxCast library were tested in eight-point concentration-response experiments. Cell culture and cytotoxicity assays were conducted at Thermo Fisher Scientific's Custom Services facility (Madison, WI). A single lot of human HepaRG cells (Thermo Fisher Scientific, Frederick, MD) was used for the cell culture experiments. 96-well format collagen type I coated plates of human HepaRG cells were prepared using established methods. Briefly, cryopreserved HepaRG cells were thawed, plated at a density of approximately 100,000 cells/well in HepaRG Thaw, Plate, and General Purpose media (HPRG770, Thermo Fisher Scientific), and incubated for 48 hours. 0.5% DMSO was selected as vehicle control to balance the requisite need of DMSO in HepaRG cultures to maintain differentiation (for example, baseline metabolism, proportions of hepatocytes vs. cholangiocytes), while enabling further hepatic receptor pathway activation (for example, PXR and CAR) in response to chemical exposure. 48 hours after plating, the culture medium was replaced with HepaRG Serum-Free Incudtion Media. Cells were exposed to each test chemical in duplicate and maintained in CO2 incubators for another 48 hours. Chemical plates were thawed to room temperature and 200x concentrations of treatment groups were prepared. 8-point conentration-reponse curves were made with the highest exposure at 100 uM, followed by half-log dilutions, all in 0.5% DMSO. Each test plate contained variouse controls, induction positive controls (1mM phenobarbital), cytotoxicity positive controls ([…] aflatoxin B1), vehicle controls (0.5% DMSO), and total lysis controls (0.5% DMSO). Cell morphology images were taken using an Essen IncuCyte FLR automated microscope, with six 96-well plates imaged in about 24 minutes. Images were captured and exported and JPEG files. Spent culture media was transfered to black-well plates for the LDH assay, and remaining media was sorted at -80 C for later use. Cells were treated with RLT buffer and frozen until shipped for gene expression analysis. Total RNA was isolated from the cell suspension in 75 uL of Buffer RLT (Qiagen, Germantown, MD 20874) by Quintiles/Expression Analysis (Durham, NC) using a custom isolation procedure. Total RNA from each plate well was transferred to a preamplification plate. Fluidigm's 96.96 Dynamic ArrayTM (Fluidigm, Amsterdam, the Netherlands) technology was used for gene expression analyses by quantitative reverse transcription polymerase chain reaction (qRT-PCR, performed by Quintiles/Expression Analysis, Durham, NC)89. Standard TaqManTM Assays (Applied Biosystems/ThermoFisher Scientific, Foster City, CA) were used to assess the expression of 93 genes selected based on their selectivity and sensitivity to important hepatic receptors known to be modulated by environmental chemicals; importance in human hepatocyte functionality; and hepatotoxicity. […]
Structure (SMILES),AC50,outcome
CC(=O)NC1(c2cccc(F)c2)CCN(CC[C@@]2(c3ccc(Cl)c(Cl)c3)CN(c3ccccc3)C(=O)CO2)CC1,13.1 µM (active),–
CCC(=C(c1ccc(O)cc1)c1ccc(OCCN(C)C)cc1)c1ccccc1,–,inactive
CCCOc1sc(C(=O)N2CCC(c3cc(CN)ccc3F)CC2)c(C)c1Br,–,inactive
CC[C@H](C)[C@@H](C(=O)O)n1sc2ccccc2c1=O,–,inactive
O=c1c(-c2ccc(O)cc2)coc2cc(O)ccc12,–,inactive
CC#C[C@]1(O)CC[C@H]2[C@@H]3CCC4=CC(=O)CCC4=C3[C@@H](c3ccc(N(C)C)cc3)C[C@@]21C,33.4 µM (active),–
OCCC(F)(F)C(F)(F)C(F)(F)C(F)(F)C(F)(F)C(F)(F)F,–,inactive
COCC(C)OCC(C)O (stereo not given),–,inactive
CCCCCCCC(=O)O,–,inactive
CCCCCCC(=O)O,–,inactive
C#C[C@]1(O)CC[C@H]2[C@@H]3CCC4=CC(=O)CC[C@@H]4[C@H]3CC[C@@]21C,–,inactive
CCC(C)(C)C1CCC(O)CC1 (stereo not given),–,inactive
OCCC(F)(F)C(F)(F)C(F)(F)C(F)(F)C(F)(F)C(F)(F)C(F)(F)C(F)(F)F,–,inactive
CCOC(=O)CC(O)(CC(=O)OCC)C(=O)OCC,–,inactive
CN(C)C=O,–,inactive
CC(=O)CC(C)(C)O,–,inactive
CC(O)CO (stereo not given),–,inactive
NC(=O)N1C(=O)C(C(=O)c2cc(Cl)cs2)c2cc(F)c(Cl)cc21 (stereo not given),20 µM (active),–
OC1CCC(C2CCCCC2)CC1 (stereo not given),–,inactive
CCN(CC)CCNc1ccc(CNC=O)c2sc3ccc(OC)cc3c(=O)c12,34.6 µM (active),–

Structure (SMILES),AC50,outcome
CCCCC(CC)COC(=O)CCCCC(=O)OCC(CC)CCCC (stereo not given),–,inactive
CC(C)(C)CC(C)(C)c1ccc(O)c(-n2nc3ccccc3n2)c1,77.6 µM (active),–
CCc1ccc(CCOc2ccc(CC3SC(=O)NC3=O)cc2)nc1 (stereo not given),78.7 µM (active),–
ClC1=C(Cl)C(Cl)(Cl)C(Cl)=C1Cl,–,inactive
NC(=O)N(O)[C@@H]1C=C[C@H](Oc2cccc(Oc3ccc(F)cc3)c2)C1,42.7 µM (active),–
CCCCC(CC)COC(=O)CCCCC(=O)OCc1ccccc1 (stereo not given),–,inactive
CC(C)(C)c1ccc(O)c(C(C)(C)C)c1,–,inactive
COc1ccc([N+](=O)[O-])cc1N,–,inactive
CC[C@H](c1ccc(O)cc1)[C@@H](CC)c1ccc(O)cc1,79.9 µM (active),–
c1ccc2c(c1)Cc1ccccc1-2,–,inactive
CCCCCCCCC(=O)O,–,inactive
CC1=C(/C=C/C(C)=C/C=C/C(C)=C/C(=O)O)C(C)(C)CCC1,0.446 µM (active),–
CN1CCN(c2ccccc2/C=C2\SCCN(c3ccc(Cl)c(Cl)c3)C2=O)CC1,50 µM (active),–
CCCCCCCCCCCCc1ccccc1S(=O)(=O)O,83.3 µM (active),–
Oc1cc2ccccc2c2ccccc12,–,inactive
OC1CCCCC1,–,inactive
CCCCCCCCOC(=O)CCCCCCCCC(=O)OCCCCCCCC,–,inactive
Cc1oc(-c2ccccc2)nc1CCOc1ccc(C[C@H](Nc2ccccc2C(=O)c2ccccc2)C(=O)O)cc1,26.4 µM (active),–
CCc1nn(C2CCCCC2)c2cc(C3(C#N)CCC(C(=O)O)CC3)ccc12 (stereo not given),83.7 µM (active),–
O=C(O)Cc1cc(I)c(Oc2cc(I)c(O)c(I)c2)c(I)c1,58.1 µM (active),–

# From PubChem BioAssay (EPA / NIEHS)
